Results on 56 molecules are retold here after PMC4336329 (PLoS ONE, 2015).

Each structure is given as a SMILES string. About 14,000 (4.5%) of roughly 310,000 compounds showed an effect of 50% or more. The effect is printed as a negative number. This excerpt belongs to a sample that is enriched for strong results.
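Note: peak tail current of the secondary pulse compared with the same well before compound.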

The target of this test is human ether-à-go-go-related gene (hERG) potassium channel (human, UniProt Q12809). In words: primary screen, population patch clamp on CHO cells stably expressing hERG; higher = less effect of the substance.
human ether-à-go-go-related gene (hERG) potassium channel, sequence (Q12809 whole entry, looked up): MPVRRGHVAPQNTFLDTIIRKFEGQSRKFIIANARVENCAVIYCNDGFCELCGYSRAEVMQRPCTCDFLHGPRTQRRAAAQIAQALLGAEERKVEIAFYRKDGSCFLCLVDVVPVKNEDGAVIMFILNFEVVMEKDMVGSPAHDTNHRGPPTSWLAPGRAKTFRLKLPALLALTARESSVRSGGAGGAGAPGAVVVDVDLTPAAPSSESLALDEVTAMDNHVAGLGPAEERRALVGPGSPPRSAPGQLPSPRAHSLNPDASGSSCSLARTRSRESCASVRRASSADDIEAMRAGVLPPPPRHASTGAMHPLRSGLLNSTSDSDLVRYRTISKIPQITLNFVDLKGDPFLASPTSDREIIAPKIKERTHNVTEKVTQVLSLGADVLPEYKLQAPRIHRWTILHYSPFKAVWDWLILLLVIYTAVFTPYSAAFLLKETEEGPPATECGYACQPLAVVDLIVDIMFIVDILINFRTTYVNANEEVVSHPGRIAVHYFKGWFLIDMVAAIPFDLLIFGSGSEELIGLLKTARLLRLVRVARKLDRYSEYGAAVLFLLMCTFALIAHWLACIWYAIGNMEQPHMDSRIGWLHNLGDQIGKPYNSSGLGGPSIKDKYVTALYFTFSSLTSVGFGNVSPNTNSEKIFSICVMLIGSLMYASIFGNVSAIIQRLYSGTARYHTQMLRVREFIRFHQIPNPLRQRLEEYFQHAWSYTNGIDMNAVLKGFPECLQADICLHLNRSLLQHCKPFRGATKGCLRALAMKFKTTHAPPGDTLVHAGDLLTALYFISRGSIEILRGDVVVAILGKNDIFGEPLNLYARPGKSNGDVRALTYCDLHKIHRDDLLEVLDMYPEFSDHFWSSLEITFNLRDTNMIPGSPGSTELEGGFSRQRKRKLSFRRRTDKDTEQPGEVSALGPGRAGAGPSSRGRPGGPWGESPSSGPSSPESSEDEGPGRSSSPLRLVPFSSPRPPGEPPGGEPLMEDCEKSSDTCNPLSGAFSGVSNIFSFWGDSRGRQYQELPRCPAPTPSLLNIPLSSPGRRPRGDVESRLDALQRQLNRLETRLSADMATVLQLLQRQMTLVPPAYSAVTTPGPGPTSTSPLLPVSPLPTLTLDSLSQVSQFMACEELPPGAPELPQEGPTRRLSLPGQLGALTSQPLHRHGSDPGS
For the molecule `Cc1ccc(C(=O)N/C(=C\c2cccc([N+](=O)[O-])c2)C(=O)Nc2cccc(C(=O)O)c2)cc1`, the “hERG current change (%, negative = inhibition) at 10uM” value turned out to be 15.2%.
Next, `O=C(C1=C[C@H](c2coc3ccccc3c2=O)C[C@H](OCCCCO)O1)N1CCOCC1`: -16%; `CCCCNC(=O)N(O)C1N(/N=C/c2ccccc2F)C(=S)SC1(C)C` (centres unmarked): 16.5%; `CN(C)CCn1c(=O)n(-c2ccc(F)cc2)c(=O)c2c3c(sc21)CCCCC3`: -18.6%.
In the case of `CCOc1ccc(N2CC(C(=O)NCCc3ccccc3)CC2=O)cc1` (centres unmarked), the “hERG current change (%, negative = inhibition) at 10uM” value is on record as -29.6%.
Next, `CCN(CC)N=Nc1ccc(S(=O)(=O)N2CCSC2C(=O)[O-])cc1.[K+]` (centres unmarked): 28.2%.
`CCOC(=O)/C(C#N)=N/Nc1ccc(S(=O)(=O)N2CCc3ccccc32)cc1`: the “hERG current change (%, negative = inhibition) at 10uM” value is 2.18%.
Turning to `COc1ccc(NC(=O)NCCCN2CCc3ccccc3C2)cc1`, the “hERG current change (%, negative = inhibition) at 10uM” value is recorded as -69.2%.
`COc1ccc(CCNC(=O)c2cc3c(=O)n4ccccc4nc3n(Cc3ccco3)c2=N)cc1OC`: the “hERG current change (%, negative = inhibition) at 10uM” value is listed as -76.6%.
`CCn1ccnc1CN(C)Cc1cn(-c2cccc(C)c2)nc1-c1cccc(F)c1`: the “hERG current change (%, negative = inhibition) at 10uM” value was -18.3%.
For `O=C(c1ccc(Cl)c([N+](=O)[O-])c1)N1CCN(C(=O)c2ccco2)CC1`, the “hERG current change (%, negative = inhibition) at 10uM” value is -41.6%.
In the case of `Cc1sc2ncnc(NCC(O)c3ccccc3)c2c1C` (centres unmarked), the “hERG current change (%, negative = inhibition) at 10uM” value is 17.7%.
As to `CCC(=O)NC(=S)Nc1ccc(-c2nc3ccccc3s2)cc1`, the “hERG current change (%, negative = inhibition) at 10uM” value was -2.92%.
In the case of `O=S(=O)(c1cc(Cl)ccc1Br)N1CCCCC1`, the “hERG current change (%, negative = inhibition) at 10uM” value is -22.9%.
For `Cc1cccc(NS(=O)(=O)c2ccc(OCC(=O)N3CCCC3)cc2)c1`, the “hERG current change (%, negative = inhibition) at 10uM” value is -19.1%.
`CN1CCN(C(=O)CN(C)S(=O)(=O)c2cc(Cl)ccc2Cl)CC1`: the “hERG current change (%, negative = inhibition) at 10uM” value is given as 4.23%.
Take `O=C(NNc1cc(Cl)ccc1Cl)c1cccs1`: the “hERG current change (%, negative = inhibition) at 10uM” value is 7.63%.
As for `Cc1cc(Cl)ccc1OCC(=O)N1CCN(C)CC1`, the “hERG current change (%, negative = inhibition) at 10uM” value was -12.5%.
The value for `CCc1ccc(NC(=O)CSc2nc3ccccc3c(=O)n2CCCC(=O)N2CCCC2)cc1` was -27.9%; that for `O=C(O)C(=O)O.c1ccc(CNC2=NCCCC2)cc1` was 1.76%.
On to `O=C(CSc1nnc(-c2ccccc2F)n1C1CC1)NC(=O)c1cccc([N+](=O)[O-])c1`, for which the “hERG current change (%, negative = inhibition) at 10uM” value is -52.8%.
With `CCc1ccc(OCC(=O)Nc2ccc(CN3CCCCC3)cc2)cc1`, the “hERG current change (%, negative = inhibition) at 10uM” value is given as -18%.
As to `CC(CCc1ccco1)NC(=O)c1cc2c(-c3ccccc3F)nn(C)c2s1` (centres unmarked), the “hERG current change (%, negative = inhibition) at 10uM” value was determined as -5.86%.
The value for `Cc1ccc2nc(N(CCCN(C)C)C(=O)c3ccc4ncsc4c3)sc2c1` was -61.4%; that for `CCn1c(SCC(=O)Nc2nc3c(s2)CCCC3)nnc1-c1ccccc1` was -56.2%.
Consider `CCn1ccnc1CN(C)Cc1cn(-c2ccc(C)cc2)nc1-c1cccc(C)c1`, for which the “hERG current change (%, negative = inhibition) at 10uM” value is reported as -28.1%.
`Cc1ccccc1C(=O)Nc1nnc(CC(=O)N/N=C/c2cn(Cc3ccccc3)c3ccccc23)s1`: the “hERG current change (%, negative = inhibition) at 10uM” value was determined as 12.6%.
For `C/C(=N/NC(=O)CSc1ccccn1)c1ccc([N+](=O)[O-])cc1`, the “hERG current change (%, negative = inhibition) at 10uM” value is reported as -64.2%.
The value for `CN(CC(=O)Nc1ccc(C#N)cc1)Cc1ccc(Cl)cc1` was -68.6%; that for `COc1ccc(C2C(C(=O)c3ccco3)=C(O)C(=O)N2CC2CCCO2)cc1OC` (centres unmarked) was 24.1%; that for `O=C(NCc1ccccc1)c1ccc(Cl)c(NC2=NC3CS(=O)(=O)CC3S2)c1` (centres unmarked) was -0.123%.
Take `O=C(NC1CCSc2ccccc21)c1cccc([N+](=O)[O-])c1` (centres unmarked): the “hERG current change (%, negative = inhibition) at 10uM” value is on record as -21.1%.
Regarding `COc1ccc(NC(=O)c2cc(OC)c(OC)c(OC)c2)cc1S(=O)(=O)N1CCCCC1`, the “hERG current change (%, negative = inhibition) at 10uM” value is reported as 15.5%.
For the molecule `CCN1CCN(c2nc(-c3ccccc3)c3ccccc3n2)CC1`, the “hERG current change (%, negative = inhibition) at 10uM” value is recorded as -71.2%.
As for `CC(C)(C)c1ccc(C(=O)OCCN2CCCCC2)cc1.Cl`, the “hERG current change (%, negative = inhibition) at 10uM” value is given as -47.6%.
Turning to `O=C(CN(Cc1ccccc1)S(=O)(=O)c1ccc(F)cc1)NCc1ccccn1`, the “hERG current change (%, negative = inhibition) at 10uM” value is given as -10.6%.
Regarding `Cc1ccc(N2C(=O)[C@@H]3Cc4ccccc4CN3C2=O)cc1`, the “hERG current change (%, negative = inhibition) at 10uM” value is -3.34%.
Regarding `CC(c1ccccc1)n1c(CCCO)nc2ccccc21` (centres unmarked), the “hERG current change (%, negative = inhibition) at 10uM” value was -2.26%.
In the case of `O=C(O)CC1S/C(=N\N=C2\C(=O)Nc3ccccc32)N(c2ccc(O)cc2)C1=O` (centres unmarked), the “hERG current change (%, negative = inhibition) at 10uM” value is on record as -53.7%.
For `OC1CCCN(Cc2ccc3ccc4cccc5ccc2c3c45)C1` (centres unmarked), the “hERG current change (%, negative = inhibition) at 10uM” value is reported as -4.79%.
Consider `CCSc1ccccc1C(=O)NCCCn1ccnc1`, for which the “hERG current change (%, negative = inhibition) at 10uM” value stood at 10.2%.
Next, `O=C1CC(N2CCN(c3ccccn3)CC2)C(=O)N1c1ccc(F)cc1` (centres unmarked): 14.7%.
On to `Cn1c(SCCS(=O)(=O)c2ccc(Cl)cc2)nnc1-c1ccccc1`, for which the “hERG current change (%, negative = inhibition) at 10uM” value is on record as -19.3%.
Next, `CCC(CC)NC(=O)c1cc(S(=O)(=O)N2CCCCC2)ccc1N1CCOCC1`: -20.3%.
As for `Cc1cc(NCc2ccccn2)n2nc(C)c(-c3ccc(Cl)cc3)c2n1`, the “hERG current change (%, negative = inhibition) at 10uM” value is given as 14.2%.
Consider `COc1ccc2[nH]c3c(=O)n(CCCCC(=O)NCCC(C)C)c(=S)[nH]c3c2c1`, for which the “hERG current change (%, negative = inhibition) at 10uM” value is 16.3%.
Next, `N#C/C(=C\c1ccc(OCc2ccc(Br)cc2)cc1)C(=O)Nc1cccc(C(=O)O)c1`: 17.8%.
The value for `O=C(c1ccc2c(=O)n3c(nc2c1)CCCCC3)N1CCN(c2ccc(Cl)cc2)CC1` was -48%.
Take `NC(=O)CSc1nnc(-c2cccs2)n1Cc1ccco1`: the “hERG current change (%, negative = inhibition) at 10uM” value is given as -13.9%.
Next, `Cc1ccc(-c2nc(N)sc2CC(=O)OCC(=O)N2C(C)CCCC2C)cc1` (centres unmarked): -7.22%.
For the molecule `Cn1c(N)c(C(=O)COC(=O)COc2ccc(Cl)cc2)c(=O)n(C)c1=O`, the “hERG current change (%, negative = inhibition) at 10uM” value is recorded as -23.1%.
`CN1CCN(CCNC(=O)Nc2ccccc2C(F)(F)F)CC1`: the “hERG current change (%, negative = inhibition) at 10uM” value is 3.26%.
Take `CCn1cc(C(=O)NCCCN2CCCC(C)C2)c(=O)c2cc(S(=O)(=O)N(C)C3CCCCC3)ccc21` (centres unmarked): the “hERG current change (%, negative = inhibition) at 10uM” value was -80.1%.
Regarding `CN(C)S(=O)(=O)N1CCC(Oc2ccc(C(=O)NCCc3cscn3)cc2)CC1`, the “hERG current change (%, negative = inhibition) at 10uM” value is given as 0.0832%.
Regarding `O=c1c2ccccc2nnn1CSc1nnc(-c2cccnc2)n1-c1ccccc1F`, the “hERG current change (%, negative = inhibition) at 10uM” value amounted to 11.5%.
Next, `OCCCc1nc2n(n1)C(c1ccccc1)C=C(c1ccc(F)cc1)N2` (centres unmarked): -12.8%.
